E coli Lon inh – inhibitors of E. coli Lon protease; inhibition, % at 7.94 µM; AID 602123; 0.42% of 360,000 active; purified E. coli Lon protease, fluorescence polarization; in the data active = inhibition above about 13%, passing the limit was not always enough;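 note: 0% = enzyme with probe and DMSO and 100% = no enzyme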
Target sequence (P0A9M0 whole entry, looked up): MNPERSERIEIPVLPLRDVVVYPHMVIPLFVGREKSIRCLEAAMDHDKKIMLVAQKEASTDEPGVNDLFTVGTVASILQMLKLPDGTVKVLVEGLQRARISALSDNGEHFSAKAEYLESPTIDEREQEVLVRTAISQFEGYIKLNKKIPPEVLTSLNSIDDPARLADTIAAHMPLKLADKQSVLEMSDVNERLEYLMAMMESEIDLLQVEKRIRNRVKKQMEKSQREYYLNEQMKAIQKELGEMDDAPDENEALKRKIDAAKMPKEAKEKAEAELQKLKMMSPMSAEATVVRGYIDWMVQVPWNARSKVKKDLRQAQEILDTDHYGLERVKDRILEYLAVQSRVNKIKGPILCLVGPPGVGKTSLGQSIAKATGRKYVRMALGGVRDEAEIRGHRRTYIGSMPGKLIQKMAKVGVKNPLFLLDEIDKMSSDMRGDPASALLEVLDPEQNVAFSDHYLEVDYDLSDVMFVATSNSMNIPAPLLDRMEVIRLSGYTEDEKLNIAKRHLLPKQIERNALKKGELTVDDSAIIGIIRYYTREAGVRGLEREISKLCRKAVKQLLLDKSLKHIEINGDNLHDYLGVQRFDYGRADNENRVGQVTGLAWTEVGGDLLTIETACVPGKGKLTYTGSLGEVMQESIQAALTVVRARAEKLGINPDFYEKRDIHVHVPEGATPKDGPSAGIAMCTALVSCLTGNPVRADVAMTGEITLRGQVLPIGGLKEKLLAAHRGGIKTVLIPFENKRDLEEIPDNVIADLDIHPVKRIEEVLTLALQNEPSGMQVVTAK
PAFAH1B2 FP inh – inhibitors of human PAFAH1B2. P68402. recombinant PAFAH1B2, FP-rhodamine activity probe, fluorescence polarization. inhibition, % at 3.39 µM. 1.2% of 340,000 active. AID 492953;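 active = inhibition above the mean of all tested compounds plus 3 SD, cut at about 24% in these data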;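 note: 0% = enzyme with DMSO and 100% = wells lacking PAFAH1B2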
PAFAH2 inh – inhibitors of human PAFAH2; Q99487; recombinant PAFAH2, FP-rhodamine activity probe, fluorescence polarization; inhibition, % at 3.39 µM; 0.99% of 340,000 active; AID 492956;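 active = inhibition above the mean over all tested compounds plus 3 SD, cut at about 30% in these data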;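 note: inhibitors block probe labeling of enzyme so polarization drops; 0% = enzyme with DMSO and 100% = wells lacking PAFAH2 protein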
Rin1 Abl inh – blocks binding of human Rin1 to Abl; TR-FRET Rin1/Abl binding, biochemical; P00519+Q13671; AID 588664; inhibition, % at 7.35 µM; 0.4% of 360,000 active; in the data active = inhibition above about 5%, passing the limit was not always enough
PAFAH1B3 FP inh – PAFAH1B3 (human) inhibition. Q15102. recombinant PAFAH1B3, FP-rhodamine probe, fluorescence polarization. inhibition, % at 3.39 µM. 0.28% of 340,000 active. AID 492972;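 active = inhibition above the screen-wide average of all tested compounds plus 3 SD, cut at about 25% in these data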;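 note: 0% = enzyme with DMSO only and 100% = wells lacking PAFAH1B3 protein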
pPAFAH FP inh – inhibitors of human plasma PAF acetylhydrolase (pPAFAH); Q13093; recombinant pPAFAH, FP-rhodamine probe fluorescence polarization; inhibition, % at 3.39 µM; 1.5% of 330,000 active; AID 463082;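 active = inhibition above the mean inhibition across the screen plus 3 SD, cut at about 25% in these data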;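 note: inhibitors block binding of the rhodamine activity-based probe so polarization drops; 0% = enzyme with DMSO and 100% = wells lacking pPAFAH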
* = called active by the depositor; x = no result given. This is a sample that favours compounds with a hit; in the whole collection about 3.1% have one here.

SMILES	E coli Lon inh	PAFAH1B2 FP inh	PAFAH2 inh	Rin1 Abl inh	PAFAH1B3 FP inh	pPAFAH FP inh
N#CCCN(C(=O)COC(=O)Cc1ccc(Br)cc1)c1ccccc1	3	27*	2	0	12	15
O=C(C[n+]1ccc2ccccc2c1)c1cccc2ccccc12	-10	-4	3	-5	2	5
O=C(Oc1ccc(OC(=O)c2ccco2)c(S(=O)(=O)c2ccc(Br)cc2)c1)c1ccco1	8	45*	10	-1	12	1
CC(=O)Nc1ccc(Nc2nc(-c3ccccc3)nc3ccccc23)cc1	5	6	0	4	22	28*
COc1ccccc1/C=C1\S/C(=N/NC(=O)c2cccc(Br)c2)NC1=O	-4	17	41*	-1	15	17
Cc1ccccc1NS(=O)(=O)c1ccc(C2CNC(=O)C2)cc1 (stereo unspecified)	3	4	-1	0	4	33*
CN(c1ccc(O)cc1)c1nc(-c2cccs2)cs1	7	-3	4	-4	8	8
Nc1ccc(C(=O)O)cc1	-3	5	-3	-1	3	4
Cc1ccccc1C(=O)c1cccn1CC(=O)NCc1ccc(Cl)cc1	1	31*	6	4	10	1
Cc1ccc(-c2cc(C(F)F)nc(NCc3cccnc3)n2)cc1	-3	2	-14	0	1	26*
Cc1cc(/C=C2\SC(=S)NC2=O)c(C)n1C1CC1	-99	3	12	-4	9	32*
COC(=O)CCCC1=CC2=CC(=O)C(C)(OC(=O)c3cccs3)C(=O)C2=CO1 (stereo unspecified)	x	x	x	x	x	43*
Cc1ccc(CNC(=O)c2nnn(CC(=O)Nc3cccc(C)c3C)c2N)cc1	3	1	-5	2	-1	0
CC(C)(C)c1ccc(CC(=O)N2CCC2(C)C(=O)NS(=O)(=O)c2cccc(F)c2)cc1 (stereo unspecified)	13	x	x	0	x	x
O=C(O)c1ccc2nc(-c3ccccc3)c(-c3ccccc3)nc2c1	-10	22	-2	-3	0	6
COc1cc(/C=N/N(c2ccccc2)c2ccccc2)ccc1O	6	6	-1	-4	12	27*
CC1(C(=O)NS(=O)(=O)c2cccc(Cl)c2)CCN1C(=O)Cc1ccc(-c2ccccc2)cc1 (stereo unspecified)	-7	x	x	-2	x	x
O=c1[nH]c(C2CCN(S(=O)(=O)c3ccccc3F)CC2)nc2c1nnn2Cc1ccc(OC(F)(F)F)cc1	-5	26*	-6	4	0	1
Cc1ccc(S(=O)(=O)N/N=C/c2cccn2-c2ccc(Cl)cc2)cc1	2	54*	0	1	3	5
O=C(O)c1c(C(=O)O)c(-c2ccc(Br)cc2)n2c1CSC2	2	4	6	0	0	2
CCN(CC)CCNC(=O)c1cc(-c2ccco2)nc2ccccc12	-2	8	7	-2	9	-1
COc1ccc(/C=C2\Sc3ccc(C(=O)NCC4CCCO4)cc3N(C)C2=O)cc1 (stereo unspecified)	7	-2	4	3	8	8
COc1ccc(S(=O)(=O)Nc2ccc(-n3cccc3)cc2)cc1	3	2	9	-4	0	28*
O=[N+]([O-])c1ccc(Oc2cccc3cccnc23)c([N+](=O)[O-])c1	-41	3	4	0	-5	-1
CCOC(=O)C1(C)CCN1C(=O)c1ccccc1 (stereo unspecified)	-1	x	x	-1	x	x
SMILES	E coli Lon inh	PAFAH1B2 FP inh	PAFAH2 inh	Rin1 Abl inh	PAFAH1B3 FP inh	pPAFAH FP inh
O=C1CSC(c2cccc([N+](=O)[O-])c2)N1C1CC2CCC1C2 (stereo unspecified)	2	24*	2	5	-2	0
CC1=C2C3OC(=O)C(C)C3CCC2(C)C=C(Cl)C1=O (stereo unspecified)	2	x	x	1	x	x
Cc1cc(NC(=O)CSc2nnc(-c3ccccc3F)n2N)no1	-19	6	-3	0	6	3
CCOc1ncccc1C(=O)Nc1cc2c(cc1Br)OCCO2	-10	-4	-3	1	3	-3
CC1=C(C(=O)N2CCCCCC2)CC(CC(=O)NCCc2ccccn2)C(=O)N1Cc1ccc(F)cc1 (stereo unspecified)	-5	x	x	x	x	x
O=C(CCSc1ccc(F)cc1)NNC(=O)c1ccc([N+](=O)[O-])cc1	11	28*	0	5	2	6
O=C(O)c1ccc(N/N=C/c2cn(Cc3ccc(F)cc3)c3ccccc23)cc1	0	6	15	-2	5	29*
NS(=O)(=O)c1ccc(NC(=O)c2cccc3cc4ccccc4nc23)cc1	-38	-29	-40	-1	-35	x
Cc1ccc2cc(C3C(C#N)=C(N)Oc4c3ccc3cccnc43)c(=O)[nH]c2c1 (stereo unspecified)	1	9	13	4	10	27*
NC(=O)c1ccc2c(c1)S(=O)(=O)c1ccccc1C2=O	-7	3	-10	-2	9	4
COc1cccc(NC(=O)N(C)C[C@@H]2OCc3cnnn3CCCC(=O)N([C@@H](C)CO)C[C@H]2C)c1	-6	x	x	-4	x	x
CCN(CC)c1ccc(C(=O)OCC(=O)NC(C)(C)C)cc1	6	7	81*	-1	4	34*
Cc1cc(SCC2=NNC(=O)C2)c(Cl)cc1Cl	-3	4	-7	4	10	28*
COc1ccc(-c2nnc(C)c3nocc23)cc1	-19	-2	0	0	0	25*
Cc1[nH]c2ccccc2c1/C=N/NC(=O)c1cc(-c2ccccc2)n[nH]1	4	x	x	-3	x	25*
Cc1cc(C)c(OCC(=O)Nc2nnc(-c3ccco3)o2)c(C)c1	-8	3	2	0	2	12
COc1ccc(C2=NN(c3nc(-c4ccccc4)c(CC(=O)O)s3)C(c3ccco3)C2)cc1 (stereo unspecified)	-32	-3	3	2	-7	30*
O=C(OCc1c(-c2ccccc2)ncc2ccccc12)c1ccco1	-11	5	2	2	6	32*
Cn1cccc1CC(=O)NNC(=S)Nc1ccc(Cl)cc1Cl	-3	9	-7	0	4	26*
Cc1ccc(SCC(=O)OCC(=O)N2CCN(C(=O)c3ccco3)CC2)c(C)c1	-16	12	16	-1	3	34*
O=C(Nc1ccccc1Cl)c1cc(C2CCCN(C(=O)OCCF)C2)on1 (stereo unspecified)	-6	x	x	1	x	x
COc1ccc(CCN2CCC(Nc3nc4ccccc4n3Cc3ccc(F)cc3)CC2)cc1	-5	-1	5	-1	8	4
